# Source: the supplement of paper PMC8728848
# Shown is part of a subset that was picked to be rich in the strongest signals.
# Experiments:
# Experiment in all cases: glycan array binding signal (z-score within array); higher = stronger binding
# Settings in all cases: glycan notation: IUPAC condensed, linker removed
# [1] = target: Fuc(a1-2)Gal(b1-3)GalNAc(a1-3)[Fuc(a1-2)]Gal(b1-4)GlcNAc
# In short: (§1)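 Columns mapping to the same glycan were averaged after glycan names were converted to IUPAC-condensed notation. The data come from 3228 arrays in the Consortium for Functional Glycomics database, limited to those with an available protein sequence. Binding is reported as a within-array Z-score averaged across arrays of one protein sequence and across linkers.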
# [2] = target: Fuc(a1-2)[Gal(a1-3)]Gal(b1-3)GlcNAc(b1-2)Man(a1-3)[Fuc(a1-2)[Gal(a1-3)]Gal(b1-3)GlcNAc(b1-2)Man(a1-6)]Man(b1-4)GlcNAc(b1-4)[Fuc(a1-6)]GlcNAc
# In short: as §1
# [3] = target: Fuc(a1-2)[Gal(a1-3)]Gal(b1-3)GlcNAc(b1-3)GalNAc
# In short: as §1
# [4] = target: Fuc(a1-2)[Gal(a1-4)]Gal(b1-4)GlcNAc
# In short: as §1
# [5] = target: Fuc(a1-2)[GalNAc(a1-3)]Gal(b1-3)GlcNAc(b1-6)GalNAc
# In short: as §1
# [6] = target: Fuc(a1-2)[GalNAc(a1-3)]Gal(b1-4)GlcNAc(b1-3)Gal(b1-4)GlcNAc
# In short: as §1
# [7] = target: Fuc(a1-3)[Gal3S(b1-4)]GlcNAc
# In short: as §1
# [8] = target: Gal(a1-3)Fuc(a1-2)Gal(b1-4)GlcNAc(b1-3)[Gal(a1-3)Fuc(a1-2)Gal(b1-4)GlcNAc(b1-6)]GalNAc
# In short: as §1
# [9] = target: Gal(a1-3)Gal(b1-4)GlcNAc(b1-2)Man
# In short: as §1
# [10] = target: Gal(a1-3)Gal(b1-4)GlcNAc(b1-2)Man(a1-3)[Gal(a1-3)Gal(b1-4)GlcNAc(b1-2)Man(a1-6)]Man(b1-4)GlcNAc(b1-4)GlcNAc
# In short: as §1
# [11] = target: Gal(a1-3)[Gal(a1-4)]Gal(b1-4)GlcNAc
# In short: as §1
# Gal(a1-4)Gal(b1-4)Glc = target: Gal(a1-4)Gal(b1-4)Glc
# In short: as §1
# Gal(a1-4)Gal(b1-4)GlcNAc = target: Gal(a1-4)Gal(b1-4)GlcNAc
# In short: as §1
# [12] = target: Gal(b1-3)GlcNAc(b1-3)Gal(b1-3)GlcNAc
# In short: as §1
# [13] = target: Gal(b1-3)GlcNAc(b1-3)Gal(b1-4)GlcNAc(b1-3)Gal(b1-4)GlcNAc(b1-2)[Gal(b1-3)GlcNAc(b1-3)Gal(b1-4)GlcNAc(b1-3)Gal(b1-4)GlcNAc(b1-6)]Man(a1-6)[Gal(b1-3)GlcNAc(b1-3)Gal(b1-4)GlcNAc(b1-3)Gal(b1-4)GlcNAc(b1-2)Man(a1-3)]Man(b1-4)GlcNAc(b1-4)[Fuc(a1-6)]GlcNAc
# In short: as §1
# [14] = target: Gal(b1-4)GalNAc(b1-3)[Fuc(a1-2)]Gal(b1-4)GlcNAc
# In short: as §1
# [15] = target: Gal(b1-4)GlcNAc(b1-2)Man(a1-3)[GlcNAc(b1-4)][Gal(b1-4)GlcNAc(b1-2)Man(a1-6)]Man(b1-4)GlcNAc(b1-4)GlcNAc
# In short: as §1
# [16] = target: Gal(b1-4)GlcNAc(b1-2)[Gal(b1-4)GlcNAc(b1-4)]Man(a1-3)[Gal(b1-4)GlcNAc(b1-2)[Gal(b1-4)GlcNAc(b1-6)]Man(a1-6)]Man(b1-4)GlcNAc(b1-4)GlcNAc
# In short: as §1
# [17] = target: Gal(b1-4)GlcNAc(b1-3)Gal(b1-4)GlcNAc(b1-3)Gal(b1-4)GlcNAc(b1-2)Man(a1-3)[Gal(b1-4)GlcNAc(b1-3)Gal(b1-4)GlcNAc(b1-3)Gal(b1-4)GlcNAc(b1-2)Man(a1-6)]Man(b1-4)GlcNAc(b1-4)GlcNAc
# In short: as §1
# [18] = target: Gal(b1-4)GlcNAc(b1-6)Gal(b1-4)GlcNAc
# In short: as §1
# Gal3S(b1-3)GalNAc = target: Gal3S(b1-3)GalNAc
# In short: as §1
# Gal3S(b1-3)GlcNAc = target: Gal3S(b1-3)GlcNAc
# In short: as §1
# Gal3S(b1-4)Glc = target: Gal3S(b1-4)Glc
# In short: as §1
# Gal3S(b1-4)Glc6S = target: Gal3S(b1-4)Glc6S
# In short: as §1
# Gal3S(b1-4)GlcNAc6S = target: Gal3S(b1-4)GlcNAc6S
# In short: as §1
# [19] = target: Gal3S(b1-4)[Fuc(a1-3)]GlcNAc6S
# In short: as §1
# Gal3S4S(b1-4)GlcNAc = target: Gal3S4S(b1-4)GlcNAc
# In short: as §1
# Gal3S6S(b1-4)GlcNAc = target: Gal3S6S(b1-4)GlcNAc
# In short: as §1
# Gal4S6S(b1-4)GlcNAc = target: Gal4S6S(b1-4)GlcNAc
# In short: as §1
# GalNAc(b1-4)GlcNAc6S = target: GalNAc(b1-4)GlcNAc6S
# In short: as §1
# [20] = target: GlcNAc(b1-2)Man(a1-3)[GlcNAc(b1-4)][GlcNAc(b1-2)Man(a1-6)]Man(b1-4)GlcNAc(b1-4)[Fuc(a1-6)]GlcNAc
# In short: as §1
# [21] = target: GlcNAc(b1-3)Gal(b1-4)GlcNAc(b1-3)GalNAc
# In short: as §1
# Kdn(a2-3)Gal(b1-3)GalNAc = target: Kdn(a2-3)Gal(b1-3)GalNAc
# In short: as §1
# [22] = target: Man(a1-3)[Man(a1-6)]Man(a1-6)[Man(a1-3)]Man(b1-4)GlcNAc(b1-4)GlcNAc
# In short: as §1
# [23] = target: Man(a1-3)[Man(a1-6)]Man(b1-4)GlcNAc(b1-4)[Fuc(a1-6)]GlcNAc
# In short: as §1
# [24] = target: Neu5Ac(a2-3)Gal(b1-3)GalNAc
# In short: as §1
# [25] = target: Neu5Ac(a2-3)Gal(b1-3)GalNAc6S
# In short: as §1
# [26] = target: Neu5Ac(a2-3)Gal(b1-3)GlcNAc6S
# In short: as §1
# [27] = target: Neu5Ac(a2-3)Gal(b1-3)[GlcNAc(b1-6)]GalNAc
# In short: as §1
# [28] = target: Neu5Ac(a2-3)Gal(b1-3)[Neu5Ac(a2-6)]GalNAc
# In short: as §1
# [29] = target: Neu5Ac(a2-3)Gal(b1-4)GlcNAc(b1-2)[Neu5Ac(a2-3)Gal(b1-4)GlcNAc(b1-4)]Man(a1-3)[GlcNAc(b1-4)][Neu5Ac(a2-3)Gal(b1-4)GlcNAc(b1-4)Man(a1-6)]Man(b1-4)GlcNAc(b1-4)GlcNAc
# In short: as §1
# [30] = target: Neu5Ac(a2-3)Gal(b1-4)GlcNAc(b1-3)Gal
# In short: as §1
# [31] = target: Neu5Ac(a2-3)Gal(b1-4)GlcNAc(b1-6)[Neu5Ac(a2-3)Gal(b1-3)]GalNAc
# In short: as §1
# [32] = target: Neu5Ac(a2-3)Gal(b1-4)GlcNAc6S
# In short: as §1
# [33] = target: Neu5Ac(a2-3)Gal(b1-4)[Fuc(a1-3)]GlcNAc(b1-6)[Neu5Ac(a2-3)Gal(b1-3)]GalNAc
# In short: as §1
# [34] = target: Neu5Ac(a2-3)Gal6S(b1-4)[Fuc(a1-3)]GlcNAc
# In short: as §1
# [35] = target: Neu5Ac(a2-3)[GalNAc(b1-4)]Gal(b1-4)GlcNAc
# In short: as §1
# Neu5Ac(a2-6)Gal = target: Neu5Ac(a2-6)Gal
# In short: as §1
# [36] = target: Neu5Ac(a2-6)Gal(b1-3)GlcNAc(b1-3)[Gal(b1-4)GlcNAc(b1-6)]Gal(b1-4)Glc
# In short: as §1
# Neu5Ac(a2-6)Gal(b1-4)Glc = target: Neu5Ac(a2-6)Gal(b1-4)Glc
# In short: as §1
# [37] = target: Neu5Ac(a2-6)Gal(b1-4)GlcNAc(b1-2)Man(a1-3)[Neu5Ac(a2-6)Gal(b1-4)GlcNAc(b1-2)Man(a1-6)]Man(b1-4)GlcNAc(b1-4)[Fuc(a1-6)]GlcNAc
# In short: as §1
# [38] = target: Neu5Ac(a2-6)Gal(b1-4)GlcNAc(b1-3)Gal(b1-3)GlcNAc
# In short: as §1
# [39] = target: Neu5Ac(a2-8)Neu5Ac(a2-3)Gal(b1-4)GlcNAc
# In short: as §1
binder,measurement,setting,value
"MAL-II (Maackia amurensis), P93248 (protein) ATSNSKPTQVLLATFLTFFFLLLNNVNSSDELSFTINNFVPNEADLLFQGEASVSSTGVLQLTRVENGQPQQYSVGRALYAAPVRIWDNTTGSVASFSTSFTFVVKAPNPTITSDGLAFFLAPPDSQIPSGRVSKYLGLFNNSNSDSSNQIVAVEFDTYFGHSYDPWDPNYRHIGIDVNGIESIKTVQWDWINGGVAFATITYLAPNKTLIASLVYPSNQTSFIVAASVDLKEILPEWVRVGFSAATGYPTQVETHDVLSWSFTSTLEANSDAATENNVHIARYTA",glycan array binding signal (z-score),[1],-0.182
same,glycan array binding signal (z-score),[2],0.051
same,glycan array binding signal (z-score),[3],-0.241
same,glycan array binding signal (z-score),[4],-0.171
same,glycan array binding signal (z-score),[5],-0.266
same,glycan array binding signal (z-score),[6],-0.177
same,glycan array binding signal (z-score),[7],-0.195
same,glycan array binding signal (z-score),[8],-0.261
same,glycan array binding signal (z-score),[9],-0.188
same,glycan array binding signal (z-score),[10],0.244
same,glycan array binding signal (z-score),[11],-0.252
same,glycan array binding signal (z-score),Gal(a1-4)Gal(b1-4)Glc,-0.133
same,glycan array binding signal (z-score),Gal(a1-4)Gal(b1-4)GlcNAc,-0.185
same,glycan array binding signal (z-score),[12],-0.172
same,glycan array binding signal (z-score),[13],0.068
same,glycan array binding signal (z-score),[14],-0.263
same,glycan array binding signal (z-score),[15],-0.267
same,glycan array binding signal (z-score),[16],-0.229
same,glycan array binding signal (z-score),[17],0.674
same,glycan array binding signal (z-score),[18],-0.23
same,glycan array binding signal (z-score),Gal3S(b1-3)GalNAc,8.15
same,glycan array binding signal (z-score),Gal3S(b1-3)GlcNAc,2.09
same,glycan array binding signal (z-score),Gal3S(b1-4)Glc,1.81
same,glycan array binding signal (z-score),Gal3S(b1-4)Glc6S,3.27
same,glycan array binding signal (z-score),Gal3S(b1-4)GlcNAc6S,6.03
same,glycan array binding signal (z-score),[19],2.12
same,glycan array binding signal (z-score),Gal3S4S(b1-4)GlcNAc,-0.162
same,glycan array binding signal (z-score),Gal3S6S(b1-4)GlcNAc,-0.222
same,glycan array binding signal (z-score),Gal4S6S(b1-4)GlcNAc,-0.156
same,glycan array binding signal (z-score),GalNAc(b1-4)GlcNAc6S,-0.292
same,glycan array binding signal (z-score),[20],-0.148
same,glycan array binding signal (z-score),[21],-0.159
same,glycan array binding signal (z-score),Kdn(a2-3)Gal(b1-3)GalNAc,3.27
same,glycan array binding signal (z-score),[22],-0.107
same,glycan array binding signal (z-score),[23],-0.337
same,glycan array binding signal (z-score),[24],3.54
same,glycan array binding signal (z-score),[25],5.77
same,glycan array binding signal (z-score),[26],-0.11
same,glycan array binding signal (z-score),[27],3.23
same,glycan array binding signal (z-score),[28],7.48
same,glycan array binding signal (z-score),[29],-0.282
same,glycan array binding signal (z-score),[30],-0.196
same,glycan array binding signal (z-score),[31],3.13
same,glycan array binding signal (z-score),[32],-0.215
same,glycan array binding signal (z-score),[33],0.889
same,glycan array binding signal (z-score),[34],-0.22
same,glycan array binding signal (z-score),[35],-0.213
same,glycan array binding signal (z-score),Neu5Ac(a2-6)Gal,-0.234
same,glycan array binding signal (z-score),[36],-0.18
same,glycan array binding signal (z-score),Neu5Ac(a2-6)Gal(b1-4)Glc,-0.184
same,glycan array binding signal (z-score),[37],-0.089
same,glycan array binding signal (z-score),[38],-0.178
same,glycan array binding signal (z-score),[39],-0.255
